Screens as filed in PubChem BioAssay.
IL1B secr inh – blocks inflammasome-driven IL-1 beta release | THP-1 LPS/ATP IL-1B secretion, AlphaLISA, 16 h; active compounds read low | activity change, % at 57.5 µM | 360,000 compounds, 4.7% hits | AID 743279; in the data active = activity change below about -50%; inconclusive = mostly about -30% to -49%
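THP-1 cells pretreated 1 hr with compounds (up to 57.5 uM final), then stimulated with LPS (250 ng/mL final) plus ATP (1.25 mM final); secreted IL-1B measured by AlphaLISA after 16 hr, decreased signal indicating inhibition.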
ELG1 repair inh – blocks ELG1-dependent DNA repair in HEK293T cells | HEK293T ELG1-luciferase reporter, luminescence, 16 h; DNA damage induced by 5-fluorouridine | Potency, µM (series often up to 46.1 µM), for inactives: top-dose activity change, negative = inhibition, actives largely listed as inhibitors | 330,000 compounds, 2.3% hits; note: potency is the fitted concentration of half-maximal effect; nearly all actives have a fitted effect of over 55% in size
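Reporter activity after DNA damage by 5-fluorouridine is monitored. Compound-treated cells incubate 16 hr at 37 °C, then ONE-Glo is added for 30 min before luminescence reading.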
TDP1 cell noCPT – qHTS for Inhibitors of human tyrosyl-DNA phosphodiesterase 1 (TDP1): qHTS in cells in absence of CPT. DT40 Tdp1-/- hTDP1 cells, no CPT, ATP luminescence, 48 h. Potency, µM (titrated, usually from 46.2 µM), for the others: at the highest dose activity change, negative = growth inhibition, usual class: inhibitors. 420,000 compounds, 15% hits; note: potency is the fitted concentration of half-maximal effect; nearly all actives have a fitted effect of over 55% in size
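A cellular qHTS used chicken DT40 cells lacking endogenous Tdp1 but carrying stably transfected human TDP1. Compounds were applied without camptothecin, and cell growth kinetics were judged by ATP-dependent luminescence after ≥48 hr.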
HT1080 IDH1KD tx – toxicity to HT-1080 IDH1 knockdown cells (counter line); Potency, µM (titrated, usually from 46.1 µM), for the others: at the highest dose activity, negative = toxicity, most hits filed as cytotoxic; 360,000 compounds, 2% hits; HT-1080 IDH1 knockdown viability, ATP luminescence, 48 h; AID 686971;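 note: potency is the fitted concentration of half-maximal effect; 0% = DMSO wells and -100% = cell-free medium wells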
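% activity derives from luminescence (CellTiter-Glo), normalised to DMSO and no-cell wells. HT-1080-IDH1KD cells, 750/well, had 48 h compound exposure at 37 °C.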
TDP1 cell CPT – growth inhibition of DT40 Tdp1-/-;hTDP1 cells with camptothecin (screen for TDP1 inhibitors). chicken DT40 Tdp1-/-;hTDP1 cells + 20 nM CPT, ATP luminescence, 48 h. Potency, µM (titrated, usually from 46.2 µM), without a hit: at the top dose activity change, negative = growth inhibition, most hits filed as inhibitors. 420,000 compounds, 12% hits. AID 686979; note: potency is the fitted concentration of half-maximal effect; nearly all actives have a fitted effect of over 55% in size
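Cell growth measured by CellTiter-Glo luminescence after a minimum 48 h, 37 C compound exposure with 20 nM CPT in Tdp1-knockout DT40 cells stably expressing hTDP1, seeded 400/well; qHTS titration format.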
HT1080-NT tox – kills 2HG-producing HT-1080-NT fibrosarcoma cells | HT-1080-NT fibrosarcoma viability, CellTiter-Glo ATP luminescence, 48 h | Potency, µM (doses to about 46.1 µM), for the others: at the top dose activity, negative = less viability, actives largely listed as cytotoxic | 360,000 compounds, 1.6% hits | AID 686970;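 note: NT is the 2HG producing partner of a matched IDH1 knockdown line; potency is the fitted concentration of half-maximal effect; 0% = DMSO-treated cells and -100% = media-only wells without cells; nearly all actives have a fitted effect of over 55% in size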
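HT-1080-NT fibrosarcoma cells (2HG-overproducing), 750 cells/well in RPMI with 5% FBS, dosed after 2 h and incubated 48 h at 37C. CellTiter-Glo luminescence normalized to DMSO and no-cell wells; concentration-response curves fitted and classed.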
An asterisk follows results filed as active; i = inactive; u = inconclusive; x = no result shown; [ ] = remark or other dose. Sampled rows, rich in hits. Any-hit rate of the full collection: about 19%. Unless noted, calls come from the whole dose curve; as a rule, active = well fitted curve in the direction sought with a large enough effect; inconclusive = small, poorly fitted or top-dose-only effect, or another doubt; inactive = no such curve, though single readings can be large; an effect the other way counts as inactive or inconclusive. Unless noted, % is set by controls: 0 for no effect and ±100 for the full control effect.

SMILES	IL1B secr inh	ELG1 repair inh	TDP1 cell noCPT	HT1080 IDH1KD tx	TDP1 cell CPT	HT1080-NT tox
CC1=C(C(=O)N2CCCCCC2)CC(CC(=O)NC2CCCC2)C(=O)N1Cc1ccc(C(C)(C)C)cc1 (stereo unspecified)	-72.9*	x	u	u	u	-5.4%
COc1ccc(-c2cc(C(C)=O)c(C)n2CCC(=O)Nc2cc(Cl)ccc2C)cc1	x	x	18.4µM*	x	20.6µM*	x
Cc1cc(/C=N/Nc2nc(N3CCOCC3)nc(N3CCOCC3)n2)c(C)n1-c1ccccc1	-1.1	7.3µM*	u	-5.8%	-25.5%	u
COc1ccc(-c2ccc(CN3C(CC(C)C)C(=O)N(Cc4cn(CCC5OCCO5)nn4)CCS3(=O)=O)cc2)cc1OC (stereo unspecified)	19.6	x	16.4µM*	11.7%	20.6µM*	6.7%
CCCNC(=O)C1CCC(Cn2c(=O)c3sccc3n(CC(=O)NCc3cccc(OC)c3OC)c2=O)CC1 (stereo unspecified)	x	x	4.11µM*	x	u	x
COc1ccc(NC(=O)N2C[C@H]3CON(C)[C@H]3C[C@H]2c2ccc(N3CCCCC3)cc2)cc1	7.1	x	2.3%	13.7%	-6.8%	6.1%
O=C(NCC(=O)N1CC=C(c2ccccc2)CC1)c1ccccc1Br	i	-23.6%	20.6µM*	-12.8%	u	-13.3%
CC1CCN(C(=O)C(C)OC(=O)c2ccc(S(C)(=O)=O)c([N+](=O)[O-])c2)CC1 (stereo unspecified)	x	x	2.24µM*	x	0.891µM*	x
COC(CNC(=O)c1cc(-c2ccncc2)nc2ccc(S(=O)(=O)N3CCOCC3)cc12)OC	-3.3	-0.4%	-9.9%	-5.6%	-9.5%	3.9%
Cc1cccc(CCN(CC(=O)NC2CCCCC2)C(=O)c2csnn2)c1	1.4	1.0%	-17.0%	-17.3%	9.7%	0.9%
CC(C)(C)c1ccc(C(=O)NC2CCN(Cc3ccccc3)CC2)cc1	-27.0	-23.1%	18.4µM*	-23.0%	u	-19.5%
C/C(=N\NC(=O)C1COc2ccccc2O1)c1ccccn1 (stereo unspecified)	0.0	u	2.91µM*	u	5.8µM*	u
COc1ccc(C(=O)N2CCC(n3c(C)nc4cc(F)ccc43)CC2)cc1OC	7.7	-25.8%	-14.8%	-9.0%	-13.6%	-4.1%
CN(C(=O)c1cccc(NC(=O)Cc2ccc(NC(=O)C3CCN(C(=O)C4CCC4)CC3)cc2)c1)C1CCC1	-13.1	x	u	-0.5%	u	0.1%
CCOC(=O)Cn1ncc2c3ccccc3n(CC(=O)OCC)c2c1=O	0.0	-3.3%	-4.5%	-6.1%	-26.1%	-8.4%
O=C(N/N=C\C=C\c1ccc2c(c1)OCO2)C1COc2cc3ccccc3cc2O1 (stereo unspecified)	u	-1.4%	u	-3.9%[9.24 µM]	-10.3%	-3.1%
CCCn1nc([N+](=O)[O-])c(C(C#N)c2nc3ccccc3s2)c(Cl)c1=O (stereo unspecified)	-101.6*	18.4µM*	16.4µM*	1.12µM*	18.4µM*	2.82µM*
CN(C)CCNC(=O)C(=O)NCC1CCCN1S(=O)(=O)c1cccs1 (stereo unspecified)	-5.8	0.9%	-19.8%	11.9%	-16.6%	15.9%
COc1ccc(C(=O)NCC(c2ccc3c(c2)OCO3)N2CCN(C)CC2)cc1OC (stereo unspecified)	x	x	-10.4%	x	-12.6%	x
Cc1ccc(NC(=O)NC2CCCCCCC2)c(C)c1	26.1	3.1%	-0.4%	13.1%	-7.5%	0.0%
COc1ccc(CN2CCN(c3ncnc4scc(-c5ccc(F)cc5)c34)CC2)cc1	u	u	20.6µM*	21.1%	16.4µM*	22.8%
CNC(=O)c1sccc1SCc1c(Cl)cccc1Cl	-4.1	-12.7%	u	-19.2%	u	-3.8%
N#Cc1cccc(C=C(C(=O)c2ccccc2)c2ccccc2)c1	x	x	18.7µM*	u	11.8µM*	26.4µM*
COc1ccc(CNc2cccc(C)n2)c(O)c1	8.9	-2.9%	-19.0%	1.1%	44.9%	13.3%
O=C(c1cccc2ccccc12)C1CCCN(C(=O)c2ccc(N3CCOCC3)cc2)C1 (stereo unspecified)	u	16.4µM*	23.1µM*	u	u	u
SMILES	IL1B secr inh	ELG1 repair inh	TDP1 cell noCPT	HT1080 IDH1KD tx	TDP1 cell CPT	HT1080-NT tox
COc1ccc(NC(=O)C2CCCCN2N)cc1OC (stereo unspecified)	-11.7	5.0%	18.4µM*	10.7%	u	-1.6%
COc1cc(CNCc2ccccn2)ccc1OCc1cccc(Cl)c1	-79.6*	4.6%	u	-17.8%[9.24 µM]	u	u
COc1ccc(C(=O)C2CCCN(C/C=C/c3ccccc3OC)C2)c(OC)c1 (stereo unspecified)	u	-12.2%	2.59µM*	u	20.6µM*	-13.6%
Cc1ccc(-n2nnnc2Sc2nc([N+](=O)[O-])nn2C)cc1	-56.9*	u	u	u	u	u
O=C(O)c1ccccc1NC(=O)C1CCN(S(=O)(=O)c2cccc3nsnc23)CC1	9.7	15.3%	16.4µM*	-1.7%	-20.3%	6.2%
O=S1(=O)C[C@@H](N2CCOCC2)[C@H](N2CCOCC2)C1	-13.2	-8.2%	-6.9%	9.6%	2.1%	14.2%
CCOc1ccccc1Oc1ncnc2c1oc1ccccc12	x	x	20.6µM*	x	13µM*	x
Cc1ccc(-c2nn(-c3cccc(F)c3)cc2CNCc2cccnc2)o1	u	-12.5%	u	-16.3%	u	-16.6%
COC(=O)c1ccc(COC(=O)CNC(=O)CNC(=O)c2ccc(OC)cc2)cc1	-67.3*	x	u	4.7%	13.1%	7.8%
O=[N+]([O-])c1ccc(COc2ccc(CN3CCOCC3)cc2)cc1	-26.9	x	23.1µM*	2.1%	u	1.9%
O=C(NNC(=O)C1CC1)c1ccccc1[N+](=O)[O-]	-3.6	8.9%	0.4%	2.5%	2.1%	20.3%
CCn1c(CNC(=O)c2ccc(OC)cc2)nnc1SCC(=O)Nc1cc(C)ccc1C	x	x	-14.8%	x	-18.0%	x
COc1ccc(CN2CC(=O)N(c3ccccc3C)C2=S)cc1OC	21.7	u	u	-20.0%	-35.5%	-19.3%
Cn1nc(C(F)(F)F)c(-c2ccc(Br)cc2)c1NC(=O)Nc1ccc(F)cc1F	x	u	u	18.4µM*	u	u
